SMILES strings stand for the structures. Results filed as inconclusive are left out. A call without a number means that no potency is given here. Active and inactive are the calls of the source. Calls follow the shape of the dose curve; as a rule, active = well fitted activation curve with a large enough effect; inconclusive = small, poorly fitted or top-dose-only effect; inactive = no such curve, though single readings can be large or run the other way.
Potency is read from the fitted curve at half-maximal effect.

The assay can be described thus: qHTS assay for re-activators of p53 using a Luc reporter: Hit Validation. Also: nearly all actives have a fitted effect of over 75% in size. The settings on record: p53-responsive luciferase reporter cells, luminescence, H1299 line expressing heat-sensitive Ala138Val p53; series mostly up to 46.1 µM. Summed up: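 H1299 (p53-null) cells stably carrying p53-A138V and a BP100-luciferase reporter, 1000 cells/well, treated 24 h at 37 deg C. Compounds at several concentrations, 1:5 dilution; nocodazole control; luminescence read after 10 min with detection reagent.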
Background: Quantitative high-throughput screening tests each substance at several concentrations.
Regarding `O=C(NNC(=O)c1cc(-c2ccccc2)nn1-c1ccccc1)c1ccccc1`, the activation was 1.05% [at 9.22 µM] (inactive).

As to `CCc1ccc2oc(-c3ccc(N)cc3)nc2c1`, the Potency is 92 nM (active).

Consider `Cc1cccc(NC(=O)c2oc3c(c2C)C(=O)CC(C)(C)C3)n1`, for which the Potency entry was “inactive”.

Consider `O=C1CCCC(O)=C1N=Nc1c(Cl)cc(Cl)cc1Cl`, for which the Potency entry is “inactive”.

On to `O=C1NC(c2ccc(Br)cc2)=N/C1=C/c1ccco1`, for which the Potency is 580 nM (active).

`O=C(Nc1ncc(Cc2ccccc2)s1)c1cccs1`: the Potency was 2590 nM (active).

Take `CCOC(=O)N(Cc1ccccc1)C(C(=O)O)C(C(=O)O)N(Cc1ccccc1)C(=O)OCC` (centres undefined): the Potency result was “inactive”.

In the case of `Cc1ccc(NC(CC(=O)c2ccccc2)c2ccc(F)cc2)cc1` (centres undefined), the Potency result was “inactive”.

Turning to `O=C(N/N=C/c1ccccc1O)C1CC(=O)N(c2ccc(Cl)cc2)C1` (centres undefined), the Potency result was “inactive”.

With `CC(=O)c1cccc(NS(=O)(=O)N(C)C)c1`, the Potency result is “inactive”.

Consider `COc1cccc(N(C(=O)c2nc3nccc(C)n3n2)c2nc3ccccc3s2)c1`, for which the Potency was 7310 nM (active).

`Cc1cccc(N2CCN(S(=O)(=O)c3ccc4c(c3)CCC(=O)N4)CC2C)c1` (centres undefined): the Potency result is “inactive”.

Turning to `O=C(/C=C/Nc1ccccc1C(=O)O)c1cccs1`, the Potency entry is “inactive”.

`CC(=O)c1c(C)[nH]c(C(=O)OCC(=O)c2ccc(C)s2)c1C`: the Potency entry was “inactive”.

Regarding `CN1CC(C(=O)Nc2ccc(F)c(Cl)c2)CC1=O` (centres undefined), the Potency entry is “inactive”.

Consider `Cc1cc(C(=O)Cn2nnc3ccccc3c2=O)c(C)n1Cc1cccs1`, for which the Potency was 259 nM (active).

On to `CCCCCCC[C@@H](C/C=C/CCC(=O)N(C)C/C(=C/Cl)C/C(=C\C(=O)N1CC(OC)=CC1=O)OC)OC`, for which the Potency is 5800 nM (active).

As to `CCCCCCC1CC(/C(C)=N\NC(N)=O)OC1=O` (centres undefined), the Potency entry is “inactive”.

With `Cc1cc(C)cc(NC(=O)c2sc3nc(C)cc(C)c3c2N)c1`, the Potency is 11600 nM (active).

For the origin of these results see PubChem BioAssay AID624305 (National Center for Advancing Translational Sciences (NCATS), 2012).
